Bioassay records deposited in PubChem by several laboratories.
Rows were chosen to be rich in hits. Some 2% of all compounds tested hit in one or more screens of this group.
Shn3 inh set2 = reduction of Shn3 3'UTR firefly luciferase signal, primary screen, Schnurri-3 inhibitor project, cell-based, Clone20 osteoblasts, set 2 | Clone20 osteoblast Shn3 3'UTR firefly luciferase, 24 h | inhibition, % at 12.5 µM | actives 0.52% (n = 360,000) | AID 588674, 2011;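 active = mean inhibition of at least 75% with every replicate also reaching 75%; inconclusive = mean inhibition at least 75% but some replicate below; inactive = mean inhibition below 75%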;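 also: 0% = median of neutral control wells and 100% = pilot-screen positive control compound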
697 NFkB inh = inhibitors of PMA/ionomycin-induced NF-kB reporter, 697 cells, primary screen, B-cell NF-kB inhibitor project, cell-based, luminescence, uHTS | inhibition, % at 4 µM | AID 435022, 2010 | 697 B-cell NF-kB luciferase reporter, 16 h | actives 0.33% (n = 330,000); in the data active = inhibition above about 35%
Calb FLC = C. albicans growth inhibition with fluconazole, primary screen, CaCi-2 strain, Alamar Blue fluorescence; C. albicans CaCi-2 (fluconazole-resistant clinical isolate) + fluconazole, 48 h; growth inhibition, % (no concentration beside the values); actives 0.57% (n = 300,000); AID 1979, 2009;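 active = growth inhibition above about 58% in most replicates, limit read from the data, passing the limit was not always enough; inconclusive = exactly half the replicates above a set limit; inactive = most replicates below a set limit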;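 also: all wells also contain fluconazole at 8 µg/ml as a sub-toxic cotreatment; 0% = median of DMSO wells and 100% = median of geldanamycin control wells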
Beta apoptosis = inhibitors of cytokine-induced beta cell apoptosis, primary screen, luminescence. INS-1E cytokine-induced death, ATP luminescence, 48 h; percent of positive-control rescue, neutral wells zero. protection from apoptosis, % (no concentration beside the values). actives 0.8% (n = 300,000);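 active = Every replicate reaches about 75%, or at least half do and their mean reaches it too, limit read from the data; inconclusive = At least half of replicates reach the limit but their mean does not; inactive = Under half of replicates reach the limit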;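 also: 0% = cytokine-treated negative control wells and 100% = positive control rescue; higher means more ATP so stronger rescue from cytokine killing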
Jurkat NFkB inh = inhibitors of induced NF-kB luciferase reporter, primary screen, TCR NF-kB activation inhibitor project, cell-based, luminescence, uHTS | Jurkat, PMA/ionomycin-induced NF-kB luciferase reporter | inhibition, % at 4 µM | actives 0.53% (n = 330,000); in the data active = inhibition above about 50%
* marks the source's active call; other numbers are inactive results; ? = inconclusive; nt = no result given.

SMILES	Shn3 inh set2	697 NFkB inh	Calb FLC	Beta apoptosis	Jurkat NFkB inh
O=S(=O)(c1ccc(Cl)c(Cl)c1)c1snnc1-c1ccccc1	?	nt	95*	nt	nt
CCN(CC)S(=O)(=O)c1cccc(C(=O)N/N=C/c2cccc(O)c2O)c1	90*	-48	-2	42	5
COC(=O)C1=C(C(=O)OC)[C@@H]2N(Cc3ccccc3)c3ccccc3[C@@]23C[C@@H](C(=O)OC)N(C(=O)c2ccc(Br)cc2)C3=N1	97*	13	4	0	33
CCN(CC(=O)Nc1ccccc1C(F)(F)F)CC(=O)c1[nH]c(C)c(C(C)=O)c1C	25	nt	nt	nt	nt
Cc1ncsc1C(=O)Nc1nc2c(s1)CCCC2	-42	-64	10	18	-105
COc1ccccc1N=c1scc(-c2ccc3c(c2)NC(=O)CO3)n1CC1CCCO1 (configuration not stated)	14	7	2	3	2
Cc1ccc(C(=O)NNC(=O)c2cc3ccccc3cc2O)cc1	-32	7	91*	-2	9
Cc1cccc(C)c1NC(=O)C1CCCN1C(=O)NCc1ccccc1 (configuration not stated)	-26	6	3	nt	3
CNC1=C(N(C(C)=O)c2ccc(Br)cc2)C(=O)c2ccccc2C1=O	78	nt	103*	131*	nt
CSc1nc(Cl)c(C#N)c(-c2ccc(C)cc2)n1	-2	25	81*	3	7
CN(C)c1ccc(N=Cc2cccn2C)cc1	-13	-207	85*	7	-91
CC(C)c1nnc(NC(=O)CCS(=O)(=O)Cc2ccccc2)s1	-5	7	14	-17	2
Cc1c(C(=O)Nc2nc(-c3ccccn3)cs2)oc2ccccc12	17	1	nt	84*	-1
CN(C(=O)CSc1cc(C(=O)c2nccn2C)c2ccccc2n1)c1ccccc1	nt	25	4	106*	8
N#CCc1ccc(NC(=O)CSc2nnc(C3CC3)n2C2CC2)cc1	-13	10	nt	0	2
O=C(CCCOc1ccccc1)Nc1nc2ccccc2[nH]1	-33	-98	-6	-5	-68
O=C(CN1CCN(c2ccccc2F)CC1)Nc1nnc(C(F)(F)F)s1	-17	1	86*	3	-7
CCOC(=O)N1CCC(NC(=O)C2CCCN(Cc3nc(-c4cccc(Cl)c4)oc3C)C2)CC1 (configuration not stated)	84	-8	-5	78*	18
CC#CC[N+](C)(C)CC(=O)c1ccccc1	8	1	4	-3	6
C=CCn1c(C)cc(C(=O)CSc2nc(N)cc(N)n2)c1C	-6	-2	108*	1	1
CC(NC(=O)C(NS(=O)(=O)c1cccs1)C(C)C)c1ccc(S(N)(=O)=O)cc1 (configuration not stated)	-6	10	nt	-1	4
C/C(=N\NC(=O)C1CCCN(S(=O)(=O)c2ccccc2)C1)c1ccccn1 (configuration not stated)	72	-10	7	61	32
CCC(C)NC(=O)c1cc2c(=O)n(CC)c3ccccc3c2s1 (configuration not stated)	3	12	-1	16	-22
O=c1cc(CN2CCN(Cc3ccccc3)CC2)c2ccc(O)c(O)c2o1	21	-34	88*	-3	20
Cn1ccnc1C(=O)c1cc(SCC(=O)NC2CC2)nc2ccccc12	-2	13	6	-6	0
SMILES	Shn3 inh set2	697 NFkB inh	Calb FLC	Beta apoptosis	Jurkat NFkB inh
Cc1cc(C)n(CC(=O)NC2CCCc3c2cnn3-c2ccc(C)c(C)c2)n1 (configuration not stated)	-32	-56	-19	-3	-19
N#C/C(=C(\O)c1cc(Cl)sc1Cl)c1nc2ccccc2[nH]1	24	-44	13	29	1
CCOC(=O)C1=C(C)N=C2SC=C(C)N2C1c1ccc(OC)cc1 (configuration not stated)	4	0	-8	-2	13
COc1ccccc1N(O)C1CC(=O)N(c2ccc(F)cc2)C1=O (configuration not stated)	95*	-10	?	-1	-9
CC(=O)c1ccc(NC(=O)Nc2cccc3ccccc23)cc1	-30	-23	81*	-2	-12
CCOc1cc(C)c(S(=O)(=O)Nc2ccc3cn[nH]c3c2)cc1C	87*	-6	4	89*	16
CCCCCCCCCC[N+](C)(C)CC/C=C1/c2ccccc2Sc2ccc(Cl)cc21	87*	0	?	91*	0
O=C(O)CSc1nnc(-c2ccc(Cl)cc2Cl)n1Cc1ccccc1	-18	8	-4	-4	16
CCCC(=O)OCCNc1cc(Sc2nccn2C)c2nonc2c1[N+](=O)[O-]	95*	nt	14	-3	nt
COC(=O)N/N=C/c1cc(N=Nc2ccccc2Cl)ccc1O	-61	-4	-12	6	4
Cc1ccc(Nc2ccc([N+](=O)[O-])cn2)cc1Cl	-15	-9	-7	1	-27
O=S(=O)(c1ccc(Cl)cc1)N1CCCc2ccccc21	2	13	3	nt	3
Cc1ccc(N/N=C/c2c(O)cc(C)oc2=O)cc1	26	3	-14	-3	4
O=C(O)c1cc(N/N=C/c2ccc(-c3ccccc3)cc2)ccc1Cl	-35	nt	15	-2	nt
Cc1oc2c(c1C(=O)c1ccc(Cl)cc1)C(=O)C(=O)c1ccccc1-2	93*	nt	3	nt	nt
O=C(CCCCCN1C(=O)c2cccc3cccc(c23)C1=O)N1CCOCC1	1	15	107*	-2	1
Cc1ccc(N/C=C/C(=O)c2ccc(C)cc2)cc1	-63	-135	0	2	-142
COC(=O)Nc1ccc(S(=O)(=O)N2CCCCC2C(=O)O)cc1 (configuration not stated)	12	16	-12	-4	-3
CCOC1=C2[C@@H](CN(S(=O)(=O)c3ccc(C)cc3)[C@H]2c2cccs2)[C@H]2C(=O)N(c3ccccc3)C(=O)[C@H]2C1	19	nt	nt	nt	nt
O=C(Nc1ccncc1)c1ccc(Br)cc1	21	4	93*	8	1
O=C(Cn1cnc([N+](=O)[O-])c1)Nc1ccc(Cl)cc1Cl	1	nt	nt	nt	nt
CC(NC(=S)NC1CCCCC1)c1ccc(C(C)(C)C)cc1 (configuration not stated)	67	-39	-21	99*	31
COc1cc(S(=O)(=O)NC2CCCCC2)c(C)cc1C	13	-14	11	1	-23
COc1ccccc1NC(=O)Cn1nnc(-c2ccccc2NS(=O)(=O)c2ccccc2)n1	68	-27	3	0	-3
Cc1ccc(S(=O)(=O)NC(=O)Nc2ccc(N(C)C)cc2)cc1	6	-133	87*	6	-97
Cc1cccnc1Nc1nc(-c2ccc(O)cc2O)cs1	-59	-62	-9	-8	-77
